# Structures can show the parent of a compound that is named as a salt. About 620 (11%) of roughly 5,800 compounds showed activity. The sample holds actives, similar compounds and a random draw of the others, so the mix is not that of the screen. A number with no mark means an inactive call.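 Rule for the calls: active = score above a cut-off or among the top three wells of a plate; in these data no inactive exceeds 0.85.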
# Test system: primary human hepatic stellate cells (donor 1)
# Assay: scaled lipid accumulation score (0 = DMSO-like, 1 = nortriptyline-like); higher = stronger HSC inactivation (lipid re-accumulation), active = hit call of the paper
# Details: 48 h
# [1] = library stock concentration: 10 mM
# [2] = library stock concentration: 1 mM
# [3] = library stock concentration: 80 uM
# [4] = library stock concentration: 400 uM
# [5] = library stock concentration: 2 mM
# [6] = library stock concentration: 3.33 mM
structure (smiles),measurement,setting,value
Cc1ncc(COP(=O)([O-])[O-])c(CN(CCN(CC(=O)O)Cc2c(COP(=O)([O-])O)cnc(C)c2O)CC(=O)O)c1O.[Mn].[Na+].[Na+].[Na+],scaled lipid accumulation score,[1],0.072
CC(C)CCCCCCC/C=C\C(=O)O [cis-.DELTA.2-11-methyl-Dodecenoic Acid],scaled lipid accumulation score,[2],0.068
CCOc1ccc(Nc2nc(-c3c(C)nc4ccccn34)cs2)cc1,scaled lipid accumulation score,[1],0.446
CCCCC[C@H](O)/C=C/[C@H]1[C@H](O)CC(=O)[C@@H]1CC(=O)CCCCC(=O)O [6-keto Prostaglandin E1],scaled lipid accumulation score,[2],≤ 0
O=C(NC1CC1)c1cccc(-c2ccc3c(NC(=O)C4CC4)n[nH]c3c2)c1,scaled lipid accumulation score,[3],≤ 0
same,scaled lipid accumulation score,[4],≤ 0
same,scaled lipid accumulation score,[5],≤ 0
same,scaled lipid accumulation score,[1],≤ 0
C[C@H](Nc1ncnc2nc[nH]c12)c1cc2cccc(Cl)c2c(=O)n1-c1ccccc1,scaled lipid accumulation score,[6],≤ 0
same,scaled lipid accumulation score,[1],≤ -0.001
CCN(CC)CCNC(=O)c1ccc(NC(C)=O)cc1 [N-Acetylprocainamide hydrochloride],scaled lipid accumulation score,[1],≤ 0
CCN(CC)CCNC(=O)c1ccc(NC(C)=O)cc1 [Acecainide hydrochloride],scaled lipid accumulation score,library stock concentration: 6.4 mM,≤ 0
CCCCN(Cc1ccc(C(=O)NO)cc1)C(=O)Nc1ccccc1 [Nexturastat A],scaled lipid accumulation score,[6],≤ -0.009
same,scaled lipid accumulation score,[1],0.176
CCN(CC)Cc1ccc2cc(COC(=O)Nc3ccc(C(=O)NO)cc3)ccc2c1.Cl.O [Givinostat (ITF2357)],scaled lipid accumulation score,[6],0.903 (active)
same,scaled lipid accumulation score,[1],0.897 (active)
COc1ccc(S(=O)(=O)N2c3ccc(Cl)cc3[C@](O)(c3ccccc3Cl)[C@@H]2C(=O)N2CCC[C@H]2C(N)=O)cc1OC,scaled lipid accumulation score,[1],0.02
O=C(O)c1cc(=O)c2cccc(O)c2[nH]1 [Xanthurenic acid],scaled lipid accumulation score,[1],≤ 0
O=C(Nc1cc2cc[nH]c2cn1)c1ccccc1,scaled lipid accumulation score,[6],≤ -0.009
same,scaled lipid accumulation score,[1],≤ 0
Cc1ccc(C(=O)Nc2ccc(CN3CCN(C)CC3)c(C(F)(F)F)c2)cc1C#Cc1cnc2cccnn12 [listing 1 of 3 here],scaled lipid accumulation score,[6],1.06 (active)
CCN1CCN(Cc2ccc(NC(=O)c3ccc(C)c(Oc4ccnc5[nH]ccc45)c3)cc2C(F)(F)F)CC1,scaled lipid accumulation score,[3],0.069
same,scaled lipid accumulation score,[4],0.308
same,scaled lipid accumulation score,[5],0.809
same,scaled lipid accumulation score,[1],0.792
Cc1ccc(C(=O)Nc2ccc(CN3CCN(C)CC3)c(C(F)(F)F)c2)cc1C#Cc1cnc2[nH]ncc2c1,scaled lipid accumulation score,[6],0.479
same,scaled lipid accumulation score,[1],0.258
Cc1ccc(C(=O)Nc2ccc(CN3CCN(C)CC3)c(C(F)(F)F)c2)cc1C#Cc1cnc2cccnn12 [listing 2 of 3 here],scaled lipid accumulation score,[3],0.459
same,scaled lipid accumulation score,[1],0.533
Cc1ccc(C(=O)Nc2ccc(CN3CCN(C)CC3)c(C(F)(F)F)c2)cc1C#Cc1cnc2cccnn12 [listing 3 of 3 here],scaled lipid accumulation score,[4],0.949 (active)
same,scaled lipid accumulation score,[5],1.1 (active)
same,scaled lipid accumulation score,[1],1.14 (active)
COC(=O)N1CCN(Cc2cccc(NC(=O)Nc3ccc(C)nc3)c2F)CC1,scaled lipid accumulation score,[6],≤ 0
same,scaled lipid accumulation score,[1],0.038
CCN1CCN(Cc2ccc(NC(=O)c3ccc(C)c(/C=C/c4cnc5[nH]ccc5c4OC)c3)cc2C(F)(F)F)CC1,scaled lipid accumulation score,[5],0.888 (active)
same,scaled lipid accumulation score,[1],1.11 (active)
CCN1CCN(Cc2ccc(Nc3ncc4c(n3)N(C)c3ccccc3C(=O)N4C)cc2C(F)(F)F)CC1,scaled lipid accumulation score,[3],0.012
same,scaled lipid accumulation score,[4],0.132
same,scaled lipid accumulation score,[5],0.243
same,scaled lipid accumulation score,[1],0.479
"CCCCC/C=C\C/C=C\CCCC/C=C\CCCC(=O)O [5(Z),11(Z),14(Z)-Eicosatrienoic Acid]",scaled lipid accumulation score,[2],≤ 0
CC(S)C(=O)NCC(=O)O (stereo not drawn),scaled lipid accumulation score,[1],≤ 0
CC(S)C(=O)NCC(=O)O (stereo not drawn) [Tiopronin],scaled lipid accumulation score,[6],≤ 0
same,scaled lipid accumulation score,[1],≤ 0
CCCCCCCC/C=C\CCCCCCCCCCCC(=O)O [13(Z)-Docosenoic Acid],scaled lipid accumulation score,[2],0.016
"CCC(CO)Nc1nc(NCc2ccccc2)c2ncn(C(C)C)c2n1 [Roscovitine, (S)-Isomer]",scaled lipid accumulation score,[6],≤ 0
CC1(C)S[C@@H]2[C@H](/N=C/N3CCCCCC3)C(=O)N2[C@H]1C(=O)O,scaled lipid accumulation score,[1],≤ 0
CCCCC[C@@](C)(O)/C=C/[C@H]1C=CC(=O)[C@@H]1C/C=C\CCCC(=O)O [15(R)-15-methyl Prostaglandin A2],scaled lipid accumulation score,[2],≤ 0
"CCCCc1c(-c2ccc(O)cc2)[nH]c2nccnc12 [Aloisine A, RP107]",scaled lipid accumulation score,[6],≤ 0
O=C(O)COc1cccc(-c2ocnc2-c2nc(-c3ccccc3)c(-c3ccccc3)o2)c1,scaled lipid accumulation score,[1],≤ -0.006
CN1CCN(C2=Nc3ccccc3Sc3ccc(Cl)cc32)CC1 [Clothiapine],scaled lipid accumulation score,library stock concentration: 5.8 mM,0.413
O=C(O)C=CC(=O)O.OCCOCCN1CCN(C2=Nc3ccccc3Sc3ccccc32)CC1.OCCOCCN1CCN(C2=Nc3ccccc3Sc3ccccc32)CC1 [Quetiapine Fumarate],scaled lipid accumulation score,[1],1.06 (active)
OCCOCCN1CCN(C2=Nc3ccccc3Sc3ccccc32)CC1 [Quetiapine fumarate],scaled lipid accumulation score,library stock concentration: 2.3 mM,0.28
OCCOCCN1CCN(C2=Nc3ccccc3Sc3ccccc32)CC1 [Quetiapine],scaled lipid accumulation score,library stock concentration: 5.2 mM,≤ 0
OCCOCCN1CCN(C2=Nc3ccccc3Sc3ccccc32)CC1 [Quetiapine Fumarate],scaled lipid accumulation score,[6],0.061
OCCOCCN1CCN(C2=Nc3ccccc3Sc3ccccc32)CC1,scaled lipid accumulation score,[1],0.251
CCCCC[C@@H](O)/C=C/[C@H]1C(=O)C[C@H](O)[C@@H]1C/C=C\CCCC(=O)O [15(R)-Prostaglandin D2],scaled lipid accumulation score,[2],≤ 0
O=C([O-])[C@H]1/C(=C/CO)O[C@@H]2CC(=O)N21.[Li+] [Clavulanate lithium],scaled lipid accumulation score,library stock concentration: 9.7 mM,≤ 0
CCS(=O)(=O)Nc1ccc2[nH]c(O)c(C(=Nc3ccc(CN4CCCCC4)cc3)c3ccccc3)c2c1 [Hesperadin],scaled lipid accumulation score,[6],≤ 0
same,scaled lipid accumulation score,[1],0.147
Cl.N=C(N)NCCC[C@H](N)C(=O)O,scaled lipid accumulation score,[1],≤ 0
O=S(=O)(O)Oc1ccc(C(c2ccc(OS(=O)(=O)O)cc2)c2ccccn2)cc1 [Sodium Picosulfate],scaled lipid accumulation score,[6],≤ 0
same,scaled lipid accumulation score,[1],≤ -0.001
